Binding signal data for two sequences are collected here from publication PMC7862700, “An all-to-all approach to the identification of sequence-specific readers for epigenetic DNA modifications on cytosine”.

Experiment in all cases: DAPPL (digital affinity profiling via proximity ligation, sequencing); 10 mM Tris-HCl pH 7.5, 50 mM NaCl, 1 mM DTT, 4% glycerol, room temperature, 30 min; GST-TFs on glutathione beads, 16-mer random dsDNA library, 0.1% formaldehyde crosslink after washing; high values mean tight binding
What all share (conditions): protein: recombinant; tags: N-terminal GST; dsDNA, one strand shown

One test deals with T1, FLI1 (Homo sapiens, UniProt Q01543 1-452).
T1 sequence: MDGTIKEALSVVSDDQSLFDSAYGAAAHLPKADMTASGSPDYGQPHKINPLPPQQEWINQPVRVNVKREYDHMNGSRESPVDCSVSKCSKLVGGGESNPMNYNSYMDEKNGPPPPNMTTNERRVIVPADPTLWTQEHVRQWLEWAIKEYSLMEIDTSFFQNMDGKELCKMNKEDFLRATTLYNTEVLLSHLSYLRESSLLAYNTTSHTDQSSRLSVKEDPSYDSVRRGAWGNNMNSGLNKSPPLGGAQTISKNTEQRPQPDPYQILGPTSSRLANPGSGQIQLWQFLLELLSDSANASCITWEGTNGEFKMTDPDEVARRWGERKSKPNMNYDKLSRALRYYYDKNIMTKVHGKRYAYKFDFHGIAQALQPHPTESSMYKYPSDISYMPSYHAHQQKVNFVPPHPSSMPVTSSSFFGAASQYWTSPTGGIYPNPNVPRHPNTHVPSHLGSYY
The essentials: (§1)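 Binding signal is defined as a hexamer's read frequency for one factor over its frequency for the tag-only sample. To obtain reads, GST-fused human transcription factors were expressed in yeast, captured on glutathione beads, barcoded with DNA and pooled with that sample. Pools met 200 nmole of a 16-mer random double-stranded DNA library in Tris/NaCl/DTT/glycerol buffer for 30 min at room temperature before washing, 0.1% formaldehyde crosslinking, proximity ligation (BsaI/T4 ligase, 1 h, 37 °C), PCR and Illumina NextSeq500 sequencing.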

The next test addresses T2, ELK1 (Homo sapiens, UniProt P19419 1-428).
T2 sequence: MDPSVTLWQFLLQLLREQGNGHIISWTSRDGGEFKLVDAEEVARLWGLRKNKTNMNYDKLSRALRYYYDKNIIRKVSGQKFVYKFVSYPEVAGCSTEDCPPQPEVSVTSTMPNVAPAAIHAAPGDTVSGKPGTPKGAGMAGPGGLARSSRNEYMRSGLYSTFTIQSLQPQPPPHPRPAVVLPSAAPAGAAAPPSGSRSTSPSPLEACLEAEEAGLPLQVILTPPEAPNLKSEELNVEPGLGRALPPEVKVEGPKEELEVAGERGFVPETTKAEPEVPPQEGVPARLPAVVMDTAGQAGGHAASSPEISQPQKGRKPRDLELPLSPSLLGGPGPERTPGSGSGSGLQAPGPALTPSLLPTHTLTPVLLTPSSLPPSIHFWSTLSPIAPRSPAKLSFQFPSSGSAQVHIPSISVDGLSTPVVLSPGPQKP
The essentials:
as §1

The target in the next test is T3, GABPA (Homo sapiens, UniProt Q06546 1-454).
T3 sequence: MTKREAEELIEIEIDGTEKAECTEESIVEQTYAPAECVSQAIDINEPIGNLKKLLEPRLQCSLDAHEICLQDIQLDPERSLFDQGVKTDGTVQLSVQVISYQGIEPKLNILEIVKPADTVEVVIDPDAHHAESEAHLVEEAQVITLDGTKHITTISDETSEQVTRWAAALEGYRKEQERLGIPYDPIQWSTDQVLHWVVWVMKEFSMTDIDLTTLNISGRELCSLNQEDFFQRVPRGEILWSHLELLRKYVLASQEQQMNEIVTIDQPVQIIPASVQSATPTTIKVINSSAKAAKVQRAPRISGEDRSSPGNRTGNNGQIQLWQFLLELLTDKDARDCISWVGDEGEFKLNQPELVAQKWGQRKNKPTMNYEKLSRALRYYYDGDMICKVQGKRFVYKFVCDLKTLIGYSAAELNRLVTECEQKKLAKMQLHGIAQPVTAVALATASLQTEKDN
The essentials: as §1

The target in another test is T4, ERG (Homo sapiens, UniProt P11308 1-479).
T4 sequence: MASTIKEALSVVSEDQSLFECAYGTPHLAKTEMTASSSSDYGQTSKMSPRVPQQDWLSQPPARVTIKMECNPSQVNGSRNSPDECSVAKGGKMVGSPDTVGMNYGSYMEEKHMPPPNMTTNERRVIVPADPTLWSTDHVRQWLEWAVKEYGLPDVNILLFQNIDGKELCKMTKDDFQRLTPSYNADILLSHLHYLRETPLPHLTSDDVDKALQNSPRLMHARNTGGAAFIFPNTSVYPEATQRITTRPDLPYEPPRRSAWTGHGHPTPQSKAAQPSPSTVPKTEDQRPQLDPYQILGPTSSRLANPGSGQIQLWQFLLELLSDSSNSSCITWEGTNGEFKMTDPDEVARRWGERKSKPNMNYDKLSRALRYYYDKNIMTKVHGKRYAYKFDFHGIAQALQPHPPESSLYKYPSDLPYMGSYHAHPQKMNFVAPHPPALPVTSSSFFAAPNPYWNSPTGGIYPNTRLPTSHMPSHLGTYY
The essentials:
as §1

The target of a further test is ELF1 (Homo sapiens, UniProt P32519 1-619). The essentials: as §1
The next test has as its target T5, EHF (Homo sapiens, UniProt Q9NZC4 1-300).
T5 sequence: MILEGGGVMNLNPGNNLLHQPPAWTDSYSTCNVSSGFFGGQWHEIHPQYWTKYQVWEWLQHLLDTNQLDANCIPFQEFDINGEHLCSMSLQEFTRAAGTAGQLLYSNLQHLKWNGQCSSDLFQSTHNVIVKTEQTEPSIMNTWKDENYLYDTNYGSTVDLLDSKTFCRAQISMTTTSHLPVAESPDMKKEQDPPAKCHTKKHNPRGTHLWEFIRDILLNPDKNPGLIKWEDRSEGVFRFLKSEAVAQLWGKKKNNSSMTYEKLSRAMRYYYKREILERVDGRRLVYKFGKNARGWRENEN
The essentials: as §1

For a further test, the target named is SPI1 (Homo sapiens, UniProt P17947 1-270). The essentials: as §1
The target in another test is SPIB (Homo sapiens, UniProt Q01892 1-262). The essentials: as §1
Another test concerns the target T6, ELK3 (Homo sapiens, UniProt P41970 1-407).
T6 sequence: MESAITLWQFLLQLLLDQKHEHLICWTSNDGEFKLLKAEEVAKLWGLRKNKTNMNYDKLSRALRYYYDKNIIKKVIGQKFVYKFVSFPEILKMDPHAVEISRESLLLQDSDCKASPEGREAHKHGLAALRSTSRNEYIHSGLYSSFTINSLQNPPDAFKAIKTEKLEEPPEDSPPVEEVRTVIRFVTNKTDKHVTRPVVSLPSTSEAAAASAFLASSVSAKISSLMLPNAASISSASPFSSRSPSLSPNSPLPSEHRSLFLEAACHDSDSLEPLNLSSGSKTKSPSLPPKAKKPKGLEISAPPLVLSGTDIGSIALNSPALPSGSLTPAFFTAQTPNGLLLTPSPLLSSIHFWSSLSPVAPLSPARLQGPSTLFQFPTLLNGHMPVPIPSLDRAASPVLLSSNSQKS
The essentials:
as §1

The target in a further test is T7, FEV (Homo sapiens, UniProt Q99581 1-238).
T7 sequence: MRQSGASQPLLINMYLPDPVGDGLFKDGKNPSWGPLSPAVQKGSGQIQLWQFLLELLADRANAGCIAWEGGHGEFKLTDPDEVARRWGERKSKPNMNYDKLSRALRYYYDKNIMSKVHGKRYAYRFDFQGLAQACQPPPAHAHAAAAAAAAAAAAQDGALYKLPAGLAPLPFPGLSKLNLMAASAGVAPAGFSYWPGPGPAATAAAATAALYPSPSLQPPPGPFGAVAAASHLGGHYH
The essentials: as §1

In another test the target is ETV5 (Homo sapiens, UniProt P41161 1-510). The essentials: as §1
The next test concerns the target T8, SPIC (Homo sapiens, UniProt Q8N5J4 1-248).
T8 sequence: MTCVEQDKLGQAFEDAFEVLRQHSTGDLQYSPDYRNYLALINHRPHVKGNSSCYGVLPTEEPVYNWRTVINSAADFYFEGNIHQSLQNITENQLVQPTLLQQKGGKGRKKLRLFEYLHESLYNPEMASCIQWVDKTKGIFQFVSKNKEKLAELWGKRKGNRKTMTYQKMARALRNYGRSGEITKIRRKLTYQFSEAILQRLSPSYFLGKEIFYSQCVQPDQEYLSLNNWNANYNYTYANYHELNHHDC
The essentials: as §1

The target of a further test is ELF4 (Homo sapiens, UniProt Q99607 1-663). The essentials:
as §1

The target of the next test is T9, ELK4 (Homo sapiens, UniProt P28324-2 1-405).
T9 sequence: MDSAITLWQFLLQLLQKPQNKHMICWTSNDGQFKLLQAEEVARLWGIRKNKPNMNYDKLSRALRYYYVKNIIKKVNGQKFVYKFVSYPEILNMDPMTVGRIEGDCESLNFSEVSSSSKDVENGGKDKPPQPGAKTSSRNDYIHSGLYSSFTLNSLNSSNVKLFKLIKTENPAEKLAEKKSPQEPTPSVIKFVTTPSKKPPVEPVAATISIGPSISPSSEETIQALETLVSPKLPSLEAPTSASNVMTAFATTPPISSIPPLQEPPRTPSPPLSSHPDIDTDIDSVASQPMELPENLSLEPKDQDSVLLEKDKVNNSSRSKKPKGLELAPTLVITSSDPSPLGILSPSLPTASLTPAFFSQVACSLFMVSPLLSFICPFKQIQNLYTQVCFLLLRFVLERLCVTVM
The essentials: as §1

In the next test the target is T10, ETV2 (Homo sapiens, UniProt O00321 1-342).
T10 sequence: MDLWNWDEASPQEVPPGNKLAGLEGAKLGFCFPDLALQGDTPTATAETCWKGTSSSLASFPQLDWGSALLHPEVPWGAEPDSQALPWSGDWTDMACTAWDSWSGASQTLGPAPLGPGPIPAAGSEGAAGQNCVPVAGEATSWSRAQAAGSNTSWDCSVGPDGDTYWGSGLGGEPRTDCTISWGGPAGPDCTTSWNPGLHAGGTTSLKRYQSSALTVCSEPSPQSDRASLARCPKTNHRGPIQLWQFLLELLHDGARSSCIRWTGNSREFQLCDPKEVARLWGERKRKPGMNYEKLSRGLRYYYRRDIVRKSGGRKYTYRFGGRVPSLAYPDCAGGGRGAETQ
The essentials:
as §1

The next test deals with T11, ELF3 (Homo sapiens, UniProt P78545 1-371).
T11 sequence: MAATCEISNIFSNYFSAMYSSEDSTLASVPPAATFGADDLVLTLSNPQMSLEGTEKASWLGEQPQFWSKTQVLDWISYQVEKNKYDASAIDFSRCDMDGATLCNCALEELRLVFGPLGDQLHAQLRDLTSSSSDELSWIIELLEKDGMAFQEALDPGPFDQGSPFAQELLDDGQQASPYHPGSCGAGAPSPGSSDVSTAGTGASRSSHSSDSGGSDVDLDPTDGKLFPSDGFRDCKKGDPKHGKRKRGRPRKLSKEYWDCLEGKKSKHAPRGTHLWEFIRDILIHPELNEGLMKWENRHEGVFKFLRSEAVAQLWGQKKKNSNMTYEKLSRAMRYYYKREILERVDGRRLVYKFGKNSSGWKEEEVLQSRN
The essentials: as §1

In a further test the target is ETV1 (Homo sapiens, UniProt P50549 1-477). The essentials: as §1
Chain of ETV1 (P50549 whole entry): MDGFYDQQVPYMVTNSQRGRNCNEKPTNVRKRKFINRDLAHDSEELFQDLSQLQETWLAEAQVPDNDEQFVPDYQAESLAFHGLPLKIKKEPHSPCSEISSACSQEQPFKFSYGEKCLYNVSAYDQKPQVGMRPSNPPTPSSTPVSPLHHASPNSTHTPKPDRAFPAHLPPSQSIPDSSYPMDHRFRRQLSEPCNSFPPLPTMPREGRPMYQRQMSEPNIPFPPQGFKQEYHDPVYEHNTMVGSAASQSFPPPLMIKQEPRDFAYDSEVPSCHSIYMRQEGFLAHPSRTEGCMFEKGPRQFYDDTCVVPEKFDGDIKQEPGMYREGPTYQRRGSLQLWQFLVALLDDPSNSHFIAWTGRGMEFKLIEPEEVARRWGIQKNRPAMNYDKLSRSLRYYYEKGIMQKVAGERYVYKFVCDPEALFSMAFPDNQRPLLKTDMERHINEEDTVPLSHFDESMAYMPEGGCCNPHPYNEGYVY

Chain of SPIB (Q01892 whole entry): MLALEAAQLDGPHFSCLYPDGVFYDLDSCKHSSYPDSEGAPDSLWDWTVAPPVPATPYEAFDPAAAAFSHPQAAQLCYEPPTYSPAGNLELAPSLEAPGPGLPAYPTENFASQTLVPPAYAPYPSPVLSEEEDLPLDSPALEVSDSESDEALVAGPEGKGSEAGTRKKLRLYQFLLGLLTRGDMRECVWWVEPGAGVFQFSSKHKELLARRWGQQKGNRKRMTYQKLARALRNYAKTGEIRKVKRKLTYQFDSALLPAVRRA
Chain of ETV5 (P41161 whole entry): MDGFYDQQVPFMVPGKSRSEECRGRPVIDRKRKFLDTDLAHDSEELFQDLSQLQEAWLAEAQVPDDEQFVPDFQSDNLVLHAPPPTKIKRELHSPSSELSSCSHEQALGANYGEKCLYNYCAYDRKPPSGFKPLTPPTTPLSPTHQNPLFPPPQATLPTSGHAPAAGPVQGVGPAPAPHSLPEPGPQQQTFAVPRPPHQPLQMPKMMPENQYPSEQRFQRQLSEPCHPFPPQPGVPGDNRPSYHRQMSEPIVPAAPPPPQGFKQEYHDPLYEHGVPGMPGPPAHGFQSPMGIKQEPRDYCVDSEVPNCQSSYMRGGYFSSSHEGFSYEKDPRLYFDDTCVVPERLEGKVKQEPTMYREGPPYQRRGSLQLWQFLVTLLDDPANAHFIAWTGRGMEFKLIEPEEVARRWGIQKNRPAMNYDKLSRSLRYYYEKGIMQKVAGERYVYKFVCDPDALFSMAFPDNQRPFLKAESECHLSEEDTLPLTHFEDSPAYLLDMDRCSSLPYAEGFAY
Chain of ELF1 (P32519 whole entry): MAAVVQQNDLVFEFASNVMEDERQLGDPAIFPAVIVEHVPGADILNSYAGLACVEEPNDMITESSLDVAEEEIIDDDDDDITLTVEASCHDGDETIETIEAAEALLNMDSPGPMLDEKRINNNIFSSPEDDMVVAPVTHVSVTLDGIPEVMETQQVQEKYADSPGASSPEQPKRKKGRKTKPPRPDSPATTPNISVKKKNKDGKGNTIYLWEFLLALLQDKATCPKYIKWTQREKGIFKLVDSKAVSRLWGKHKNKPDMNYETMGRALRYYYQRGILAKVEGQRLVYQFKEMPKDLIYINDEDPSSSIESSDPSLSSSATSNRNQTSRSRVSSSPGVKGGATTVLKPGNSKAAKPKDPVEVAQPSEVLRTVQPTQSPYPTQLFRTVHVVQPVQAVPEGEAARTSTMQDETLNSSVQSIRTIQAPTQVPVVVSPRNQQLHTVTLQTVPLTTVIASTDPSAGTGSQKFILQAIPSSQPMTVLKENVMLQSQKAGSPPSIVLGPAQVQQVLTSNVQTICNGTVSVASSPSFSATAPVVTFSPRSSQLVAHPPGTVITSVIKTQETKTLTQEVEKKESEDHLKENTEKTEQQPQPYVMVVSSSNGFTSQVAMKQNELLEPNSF
Chain of ELF4 (Q99607 whole entry): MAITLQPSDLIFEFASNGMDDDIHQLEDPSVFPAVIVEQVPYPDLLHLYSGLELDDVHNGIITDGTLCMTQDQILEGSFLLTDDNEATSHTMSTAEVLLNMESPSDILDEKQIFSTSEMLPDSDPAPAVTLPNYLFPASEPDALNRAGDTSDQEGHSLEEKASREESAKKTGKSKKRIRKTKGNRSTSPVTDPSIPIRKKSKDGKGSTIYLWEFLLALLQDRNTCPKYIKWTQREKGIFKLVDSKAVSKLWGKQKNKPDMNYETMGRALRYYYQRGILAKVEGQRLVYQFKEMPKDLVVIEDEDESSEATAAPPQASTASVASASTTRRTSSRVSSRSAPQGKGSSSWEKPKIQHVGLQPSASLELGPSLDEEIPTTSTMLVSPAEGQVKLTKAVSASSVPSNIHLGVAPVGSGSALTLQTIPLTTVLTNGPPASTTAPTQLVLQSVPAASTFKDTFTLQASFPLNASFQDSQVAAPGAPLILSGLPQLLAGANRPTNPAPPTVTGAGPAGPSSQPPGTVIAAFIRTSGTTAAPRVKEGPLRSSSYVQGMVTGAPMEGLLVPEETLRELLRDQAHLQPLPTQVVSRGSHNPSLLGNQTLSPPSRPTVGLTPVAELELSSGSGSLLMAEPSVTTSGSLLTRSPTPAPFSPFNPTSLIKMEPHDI

Turning to TGGACA, the binding signal in the test with FLI1 is 1.06 fold enrichment (6-mer frequency, TF over GST control); with ELK1 it was 1.07 fold enrichment (6-mer frequency, TF over GST control); with GABPA it was 1.11 fold enrichment (6-mer frequency, TF over GST control); with ERG, 1.05 fold enrichment (6-mer frequency, TF over GST control); with ELF1 it was 1.15 fold enrichment (6-mer frequency, TF over GST control); in the test with EHF it was 1.05 fold enrichment (6-mer frequency, TF over GST control). In addition, the binding signal with SPI1 is 1.03 fold enrichment (6-mer frequency, TF over GST control); with SPIB, 1.08 fold enrichment (6-mer frequency, TF over GST control); with ELK3, 1.07 fold enrichment (6-mer frequency, TF over GST control); with FEV, 1.1 fold enrichment (6-mer frequency, TF over GST control); with ETV5, 1.08 fold enrichment (6-mer frequency, TF over GST control); in the test with SPIC, 1.05 fold enrichment (6-mer frequency, TF over GST control). Moreover, the binding signal is 1.13 fold enrichment (6-mer frequency, TF over GST control) with ELF4; 1.03 fold enrichment (6-mer frequency, TF over GST control) in the test with ELK4; 1.03 fold enrichment (6-mer frequency, TF over GST control) with ETV2; 1.15 fold enrichment (6-mer frequency, TF over GST control) in the test with ELF3; 1.03 fold enrichment (6-mer frequency, TF over GST control) in the test with ETV1.
As to ACACCT, the binding signal with FLI1 is 1.1 fold enrichment (6-mer frequency, TF over GST control); in the test with ELK1, 1.09 fold enrichment (6-mer frequency, TF over GST control); in the test with GABPA it was 1.04 fold enrichment (6-mer frequency, TF over GST control); with ERG, 1.12 fold enrichment (6-mer frequency, TF over GST control); with ELF1 it was 1.07 fold enrichment (6-mer frequency, TF over GST control); in the test with EHF it was 1.13 fold enrichment (6-mer frequency, TF over GST control). Further, the binding signal is 1.09 fold enrichment (6-mer frequency, TF over GST control) in the test with SPI1; 1.03 fold enrichment (6-mer frequency, TF over GST control) with SPIB; 1.06 fold enrichment (6-mer frequency, TF over GST control) with ELK3; 1.03 fold enrichment (6-mer frequency, TF over GST control) with FEV; 1.03 fold enrichment (6-mer frequency, TF over GST control) with ETV5; 1.04 fold enrichment (6-mer frequency, TF over GST control) in the test with SPIC. In addition, the binding signal in the test with ELF4 is 1.11 fold enrichment (6-mer frequency, TF over GST control); in the test with ELK4, 1.1 fold enrichment (6-mer frequency, TF over GST control); with ETV2 it was 1.03 fold enrichment (6-mer frequency, TF over GST control); with ELF3 it was 1.03 fold enrichment (6-mer frequency, TF over GST control); with ETV1, 1.13 fold enrichment (6-mer frequency, TF over GST control).
